An excerpt weighted towards active compounds, which were near 0.46% of everything screened.
PDI turbidity: inhibitors of human PDI, primary screen, biochemical, turbidity, single point, plate reader; inhibition, % at 10 µM; PDI insulin aggregation turbidity, A650, 90 min; Protein disulfide-isomerase (Homo sapiens), P07237; hit rate 0.052% among 350,000;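 active means mean inhibition across replicates of 30% or more, whatever share of single replicates reach that level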
ERAP1 HTS inh: human ERAP1 aminopeptidase inhibitors, primary screen, biochemical, single point, plate reader; Endoplasmic reticulum aminopeptidase 1 (Homo sapiens), Q9NZ08; recombinant ERAP1, Leu-AMC fluorescence, 60 min; inhibition, % at 10.7 µM; hit rate 0.15% among 340,000;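 active means mean replicate inhibition of at least 30%, or all replicates individually reaching that 30% level; inactive means mean below 30% and not every replicate reaching it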
ERp5 inh: inhibitors of ERp5-driven insulin aggregation, primary screen, biochemical, turbidity, absorbance 650 nm, single point; Protein disulfide-isomerase A6 (Homo sapiens), Q15084; 90 min; inhibition, % at 9.99 µM; hit rate 0.05% among 350,000; AID 651711, 2012;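 active means mean replicate inhibition above about 25%, with every replicate also reaching it, limit read from the data, passing the limit was not always enough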
Target sequence (Q15084 whole entry, looked up): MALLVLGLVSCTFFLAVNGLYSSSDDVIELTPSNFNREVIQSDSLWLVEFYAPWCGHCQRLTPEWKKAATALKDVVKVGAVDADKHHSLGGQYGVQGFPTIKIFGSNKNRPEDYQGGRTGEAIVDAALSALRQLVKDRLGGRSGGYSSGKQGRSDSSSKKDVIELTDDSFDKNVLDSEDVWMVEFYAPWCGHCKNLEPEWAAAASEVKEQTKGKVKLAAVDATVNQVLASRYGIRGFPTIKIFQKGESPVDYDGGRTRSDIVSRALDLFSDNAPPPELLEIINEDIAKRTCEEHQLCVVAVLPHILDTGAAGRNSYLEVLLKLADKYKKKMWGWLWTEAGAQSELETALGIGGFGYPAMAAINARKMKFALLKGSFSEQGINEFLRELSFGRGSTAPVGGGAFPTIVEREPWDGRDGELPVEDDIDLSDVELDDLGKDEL
CaV13 FRET inh: Disruptors of the CACNA1D IQ motif to Ca2+-dependent inactivation inhibitor domain association, primary screening, Förster resonance energy transfer in intact living …; HEK cells, CFP/YFP FRET ICDI-IQ, plate reader, 10 min; percent FRET-ratio fall versus neutral wells; inhibition, % at 12.3 µM; hit rate 0.098% among 340,000; AID 743397;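 active means mean replicate inhibition of at least 30% and at least 1% of replicates passing that level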
PglD DTNB: C. jejuni PglD acetyltransferase inhibitors, primary screen, biochemical, DTNB colorimetric, single point | UDP-N-acetylbacillosamine N-acetyltransferase PglD (Campylobacter jejuni) | purified PglD enzyme, DTNB colorimetric CoA detection | inhibition, % at 12.5 µM | hit rate 0.098% among 360,000 | AID 602405, 2012; in the data active means inhibition above about 16%, passing the limit was not always enough
PGC1a acetyl inh: inhibitors of PGC1a acetylation signal, primary screen, cell-based, U2OS, AlphaScreen, inhibitor mode. AlphaScreen anti-acetyl-lysine; with virally co-expressed GCN5 acetyltransferase. inhibition, % at 15.6 µM. hit rate 0.17% among 350,000. AID 651687, 2012;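 active means every replicate shows inhibition of at least 40%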
Numbers stand for hits; 0 = inactive; - = not tested or not shown; + = active, no number; ! = not active in a repeat.

SMILES	PDI turbidity	ERAP1 HTS inh	ERp5 inh	CaV13 FRET inh	PglD DTNB	PGC1a acetyl inh
O=C(CN1CCN(S(=O)(=O)N2CCOCC2)CC1)Nc1ccc(Cl)c(Cl)c1	0	122	0	0	0	-
C=CS(=O)(=O)N(Cc1ccccc1)[C@H](CO)CC(C)C	0	0	0	0	0	0
O=C(NN=C1c2ccccc2-c2ccccc21)c1ccccc1Br	0	0	0	0	0	66
O=c1[nH]c(=O)c2[nH]c(=S)n(-c3ccccc3)c2[nH]1	0	37	0	0	0	0
CCOc1ccc(/C=C2/SC(=S)N(C(C(=O)O)c3ccccc3)C2=O)cc1OCC (stereo not given)	0	0	0	0	-	0
CCN(CC)c1ccc2cc(S(=O)(=O)c3ccc(Cl)cc3)c(=O)oc2c1	0	-	0	+	0	0
CCS(=O)(=O)N1CC2(CN(Cc3ccccc3OC)[C@H](CO)c3c2c2ccc(OC)cc2n3C)C1	-	-	-	-	-	0
CC(C)Cn1nc(NC(=O)c2cccs2)c2cc3ccccc3nc21	0	0	-	0	0	0
COc1ccccc1C1C2=C(CC(C)(C)CC2=O)N(CC(=O)O)C2=C1C(=O)CC(C)(C)C2	0	0	0	36	0	0
O=C(C[C@H]1C[C@@H]2c3cc(NC(=O)C4CCC4)ccc3O[C@@H]2[C@@H](CO)O1)NCc1ccc(-c2ccccc2)cc1	-	0	0	-	0	0
C#CCOCCOCCOCCNc1nc(N2CCN(C(=O)[C@H](CCCCN)n3cc(CCCC)nn3)CC2)nc(N2CCN(C(=O)[C@H](Cc3ccc(O)cc3)n3cc(CCO)nn3)CC2)n1	129	-	-	-	0	0
O=C1C=CCCN1C(=O)/C=C/c1cccc(Br)c1	-	0	0	-	-	46
Cc1ccc(S(=O)(=O)Nc2ccc3c(c2)C(=O)N([C@@H](C)CO)C[C@H](C)[C@H](CN(C)C(=O)Nc2ccccc2)OCCCC[C@@H](C)O3)cc1	-	0	0	-	0	0
CC(C)(C)c1ccc(CCC2OCC(C[N+]3(C)CCOCC3)O2)cc1 (stereo not given)	0	104	0	0	0	73
Cc1ccccc1NC1=C/C(=N\S(=O)(=O)c2cccs2)c2ccccc2C1=O	0	-	-	0	0	88
C[n+]1cccc(C(=O)NNC(=O)C23CC4CC(CC(C4)C2)C3)c1	0	109	0	0	-	0
Cc1cc(C)cc(NC(=O)C2CCCN2C(=O)Oc2ccccc2)c1 (stereo not given)	0	-	-	-	0	0
CC(=O)c1sc(N/N=C/c2cccc(O)c2)nc1C	0	0	0	0	0	0
Cc1cccn2c(=O)c3cc(C(=O)NCCc4ccccc4)c(=N)n(CCCn4ccnc4)c3nc12	0	-	-	33	0	0
CCn1c2ccccc2c(=O)c2ccccc21	0	0	0	+	0	-
C#CCOCCOCCOCCNc1nc(N2CCN(C(=O)[C@H](Cc3cc4ccccc4[nH]3)n3cc(C(N)CC(C)C)nn3)CC2)nc(N2CCN(C(=O)[C@H](CCC(=O)O)n3cc(C(N)[C@H](C)CC)nn3)CC2)n1 (stereo not given in full)	0	-	-	-	0	0
C[C@@H]1CN([C@@H](C)CO)C(=O)c2cc(NC(=O)c3ccccc3)ccc2O[C@@H](C)CCCCO[C@@H]1CN(C)C(=O)Cc1ccccc1	-	0	0	-	0	0
O=C(CSc1nnc(-c2ccco2)n1-c1ccccc1)Nc1c(Cl)cc(Cl)cc1C(=O)O	0	0	0	0	0	52
Oc1cc(O)c2c(c1)O[C@H](c1ccc(O)c(O)c1)[C@@H](O)C2	0	0	0	0	0	0
CN(CC(=O)Nc1ccccc1C(F)(F)F)C(=O)CSc1nnnn1C	0	0	0	0	0	0
SMILES	PDI turbidity	ERAP1 HTS inh	ERp5 inh	CaV13 FRET inh	PglD DTNB	PGC1a acetyl inh
O=C(Cc1ccccn1)NCC[C@H]1CC[C@H](NC(=O)Nc2ccc(C(F)(F)F)cc2)[C@H](CO)O1	-	0	0	-	0	48
COc1ccc(S(=O)(=O)Nc2ccc3c(c2)C(=O)N([C@H](C)CO)C[C@H](C)[C@H](CN(C)C(=O)Nc2ccccc2)O3)cc1	-	0	29	-	0	0
Cc1ccc(S(=O)(=O)N(C)C[C@@H]2Oc3ccc(NS(C)(=O)=O)cc3C(=O)N([C@@H](C)CO)C[C@@H]2C)cc1	-	0	0	-	0	0
CCOC(=O)/C(C#N)=C1/C(=O)N(Cc2ccccc2)c2ccccc21	0	0	0	0	-	73
CN(C)/C=C/C(=O)c1c(F)cccc1F	0	0	0	94	-	0
O=C(NN=C1c2ccccc2-c2ccccc21)c1ccccc1	0	0	0	0	0	0
CCS(=O)(=O)NCC[C@H]1CC[C@@H](NS(=O)(=O)c2ccccc2C)[C@H](CO)O1	-	0	0	-	0	0
C[C@@H]1CN([C@@H](C)CO)C(=O)c2cc(C#Cc3cccnc3)cnc2O[C@@H]1CN(C)C(=O)CN(C)C	-	0	0	-	0	0
COc1cc(CN2C[C@@H]3N[C@H](C2)C3c2ccc(-c3ccccc3C)cc2)cc(OC)c1 (stereo not given in full)	-	0	0	-	-	105!
Cn1nnc2cc(NC(=O)Nc3ccccc3F)ccc21	0	0	0	0	0	0
CCN1C(=O)c2cccc3cccc1c23	0	44	0	0	0	0
O=C(Cc1ccncc1)NCC[C@H]1CC[C@@H](NC(=O)C2CC2)[C@H](CO)O1	-	0	0	-	0	62
Cc1noc(C)c1NC(=O)Nc1ccc2c(c1)CC(=O)N([C@@H](C)CO)C[C@H](C)[C@@H](CN(C)Cc1ccc(Oc3ccccc3)cc1)O2	-	-	-	-	0	0
O=C(C[C@H]1C[C@H]2c3cc(NC(=O)C4CCC4)ccc3O[C@H]2[C@H](CO)O1)NCc1ccc(-c2ccccc2)cc1	-	0	0	-	0	64
CCCNC(=O)Nc1ccc2c(c1)OC[C@H](C)N(C(=O)c1ccccc1F)C[C@H](C)[C@@H](OC)CN(C)C2=O	-	0	0	-	-	0
COc1ccc(C2C3=C(CC(C)(C)CC3=O)N(C)C3=C2C(=O)CC(C)(C)C3)cc1	0	0	0	+	0	0
CC1C=NC(S(=O)(=O)N2CC[C@@H]3[C@@H](CO)N(C)c4ccc(-c5ccccc5F)cc4[C@@H]32)=N1 (stereo not given in full)	-	0	0	-	0	0
O=C(CSc1nc2ccccc2c(=O)n1-c1ccccc1)NCC1CCCO1 (stereo not given)	0	82	0	0	0	0
COc1cc2ccc(=O)oc2cc1OCC(O)C(C)(C)O (stereo not given)	-	0	0	-	0	0
O=C1c2ccccc2NC(c2cccc(O)c2)N1NS(=O)(=O)c1ccccc1 (stereo not given)	0	38	0	0	0	0
CS(=O)(=O)c1ccc(C(=O)OCc2nnc(-c3ccc(Cl)cc3)o2)cc1[N+](=O)[O-]	89	-	-	-	0	0

Assay outcomes: PubChem BioAssay, Broad Institute
